The values below come from PubChem BioAssay AID1063 (University of Pittsburgh Molecular Library Screening Center, 2008).

Hit rate of the full screen: of about 200,000 compounds, about 18,000 (9%) were called active. This is one part of a sample in which actives are shown more often than they occur. A number with no mark means an inactive call. Rule as the data show it: active = inhibition above about 50%; inactive = the rest.

The nature of this experiment: antileishmanial activity against promastigotes – primary screen (AID 1063).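 Also: promastigotes grown with compound for 44 hours at 28 °C.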 The note with it: Leishmania major promastigotes, resazurin fluorescence viability; at 10 µM; active compounds read high. A general note: Alamar Blue is a resazurin reagent that responds to reducing activity.
As a reminder, the inhibition is the change of the read-out against control, counted positive when it falls. Take `Cc1cccc(C)c1NC(=O)C1CCCN1C(=O)OC(C)(C)C` (stereo not given): the inhibition is -5.04%.

With `COC(=O)CCNC(=O)c1ccc2[nH]c(C)c(C)c2c1`, the inhibition was -6.37%. On to `Clc1ccccc1-c1cc(COc2ccc3ccccc3c2)no1`, for which the inhibition is -8.15%. As for `O=C(Nc1ccc(Br)cn1)c1ccc([N+](=O)[O-])o1`, the figure is 100% (active).

Regarding `CCN(CCCNC(=O)CCn1c(=O)[nH]c2ccsc2c1=O)c1ccccc1`, the inhibition is -5.73%. For `COCCNC(=O)C(OC(=O)c1cccs1)c1ccc(F)cc1` (stereo not given) the value was -3.33%; for `CC(=O)NCC(=O)N1CCCC(C(=O)c2ccc3c4c(cccc24)CC3)C1` (stereo not given), 1.15%. As for `COc1cccc(/C=N/Nc2ncc(C(F)(F)F)cc2Cl)c1O`, the figure is 28.2%; as for `CCOC(=O)N1CCN(S(=O)(=O)c2cc(Br)cc3c2N(C(=O)C2CC2)CC3)CC1`, -13.7%. As to `O=C(CCN1C(=O)/C(=C/c2cccs2)SC1=S)NNC(=O)c1cccc(O)c1`, the inhibition was -5.28%. As for `CCOCC(=O)Nc1ncc(S(=O)(=O)c2ccc([N+](=O)[O-])cc2)s1`, the figure is 20.7%. For `COc1cccc(/C=N/NC(=O)c2[nH]nc3c2CCc2ccccc2-3)c1O` the value was 98% (active); for `O=C1CC(c2c(F)cccc2Cl)C(n2cncn2)C(O)=C1C1NCCc2ccccc21` (stereo not given), -6.44%; for `Cc1nnc(SC(C(=O)Nc2cc(Cl)cc(Cl)c2)c2ccccc2)[nH]c1=O` (stereo not given), -10.6%. For `CCOC(=O)c1[nH]c2ccc(OC)cc2c1NC(=O)N1CCOCC1` the value was 2.48%; for `O=C(CSCc1ccc(Cl)cc1)N1CCN(Cc2ccc3c(c2)OCO3)CC1`, 90.7% (active); for `CCCC(C)C(=O)NCc1ccncc1` (stereo not given), -1.46%.

As to `CC(=O)NC1C(OCc2ccccc2)OC(COC(C)=O)C(OC(C)=O)C1OC(C)=O` (stereo not given), the inhibition was 55.7% (active).

In the case of `C=CCN(Cc1nc(-c2cc(OC)c3c(c2)OCO3)oc1C)C1CCS(=O)(=O)C1` (stereo not given), the inhibition was 64.6% (active). For `CCn1cc(-c2cc(C(=O)O)on2)c(C)n1` the value was -3.4%; for `O=C(COC(=O)c1c2c(nc3ccccc13)CCCC2)c1ccc(Br)s1`, 96.8% (active).

Consider `COc1ccc(-c2nn(-c3ccccc3)cc2C(=O)Nc2nccs2)cc1OC`, for which the inhibition is 21.8%.

For `COc1ccc(-n2cc(CN(C)Cc3n[nH]c(=O)[nH]3)c(-c3cccc(F)c3)n2)cc1`, the inhibition was 2.9%. On to `CC(Nc1ccccc1)c1cccnc1` (stereo not given), for which the inhibition was 12.1%.

For `COC(C(=O)NCc1ccccc1C)c1ccccc1` (stereo not given), the inhibition is -3.9%.

On to `COCCCNC(=O)c1ccc2c(c1)ncn2-c1ccccc1OC`, for which the inhibition is -1.51%. As for `Fc1cnc(N2CCOCC2)nc1NCc1ccccc1`, the figure is 0.72%; as for `O=C(NNC(=S)Nc1ccccc1)c1cccc(S(=O)(=O)N2CCOCC2)c1`, -4.58%.

Consider `COc1ccc(C2CC(c3cccs3)Nc3nnnn32)cc1` (stereo not given), for which the inhibition was -4.3%.

Consider `O=C(c1cccc(F)c1)N1CCN(c2ccc([N+](=O)[O-])c(N3CCCCC3)c2)CC1`, for which the inhibition was 4.09%. `CC(=O)Oc1ccccc1C1=NN(C(C)=O)C(c2ccccc2)C1` (stereo not given): the inhibition is -5.99%. In the case of `COc1cc(OC)cc(-c2nnc(SCC(=O)Nc3ccc(C(=O)O)cc3)s2)c1`, the inhibition was -10.5%.

For the molecule `O=C(NCc1nnc(SCC(=O)N2CCC(Cc3ccccc3)CC2)o1)c1ccco1`, the inhibition was 25%. In the case of `CCc1ccccc1NC(=O)CN(c1ccc(OC)cc1OC)S(=O)(=O)c1ccccc1[N+](=O)[O-]`, the inhibition was 27.7%. As for `CN(C(=O)CSc1nc(C2CC2)nc2ccccc12)c1nc(-c2ccccc2)cs1`, the figure is 54.6% (active); as for `CC1CCN(S(=O)(=O)c2ccc(S(=O)(=O)NCc3cccnc3)cc2)CC1`, -2.4%.

For `Cc1ccc(NC(=O)CC(=O)Nc2ccc(C)cc2)cc1`, the inhibition was -5.48%.

On to `CCN(CC)c1ccc2c(Nc3ccccc3)c(C=O)c(=O)oc2c1`, for which the inhibition is -4.13%.

Take `C=CCc1ccc(OCC(O)CN2CCN(Cc3ccccc3)CC2)c(OC)c1` (stereo not given): the inhibition was 87.8% (active). As for `O=C(NCc1ccccc1Cl)C1CCCO1` (stereo not given), the figure is -3.01%.

For the molecule `NS(=O)(=O)c1ccc(NC(=S)NNC(=O)c2cccs2)cc1`, the inhibition is -4.08%. As for `O=C(CN1CCCCC1)Nc1ccccc1Cl`, the inhibition was -0.98%.

As to `CN(C)c1ccc(/C=N/NC(=O)C(O)c2ccc(Br)cc2)cc1` (stereo not given), the inhibition is 4.17%. For `O=C(O)c1cnn2c(C(F)(F)F)cc(-c3ccccc3)nc12` the value was -4.02%. As for `COC(=O)c1nc(NC(=O)c2ccc(F)cc2)n[nH]1`, the figure is -2.13%; as for `C/C=C/c1ccc(OCC(O)CN2CCCCCCC2)c(OC)c1` (stereo not given), -0.01%. `CCOC(=O)N1CCN(CCC(=O)Nc2cc(OC)ccc2OC)CC1`: the inhibition was -3.46%. For `CCOC(=O)N1CCN(C(=O)c2cc3c(-c4ccc(Cl)cc4)nn(C)c3s2)CC1` the value was 10.6%; for `N#C/C(=C/c1ccc(N2CCOCC2)o1)C(=O)N1CCOCC1`, 54.5% (active). As for `Nc1nc2n(n1)C(c1ccco1)CC(c1ccc(Cl)c(Cl)c1)N2` (stereo not given), the figure is -1.56%; as for `COc1ccc(CNc2c(CO)cnc3c2cnn3C)cc1`, -4.57%; as for `Cc1ccc(-c2ccc(/C=N/NC(=O)CN3CCOCC3)o2)cc1[N+](=O)[O-]`, 96.8% (active). As for `O=C(Nc1ccc(S(=O)(=O)Nc2ncccn2)cc1)c1cncc(Br)c1`, the figure is -5.97%; as for `CCCC1NC(=S)NC(C)=C1C(C)=O` (stereo not given), -12.4%. With `C/C(=N\NC(=S)NCc1ccccc1)c1ccc(Cl)cc1`, the inhibition was 1.34%.

In the case of `COc1cc(S(=O)(=O)N2CCOCC2)ccc1NC(=O)COc1ccc(N(C)S(=O)(=O)c2ccc(C)cc2)cc1`, the inhibition is 94% (active). For `COc1ccc(-n2nc(C(=O)Nc3cc(OC)c(OC)c(OC)c3)c3ccccc3c2=O)c(OC)c1` the value was 0.87%; for `COc1ccc(Sc2nc(-c3ccccc3)ncc2OC)cc1`, -4.44%; for `C/C(=N\Nc1nc2ccccc2[nH]1)c1cccs1`, 77.2% (active). For `COc1cc(OC)cc(C(=O)NCCSCc2ccco2)c1` the value was -3.35%; for `COc1ccc(CNC(=O)C2CCN(S(C)(=O)=O)CC2)cc1`, 7.6%. Regarding `C=CCNC(=O)/C(=C\c1cccc([N+](=O)[O-])c1)NC(=O)c1ccccc1`, the inhibition was -2.62%. For `COc1ccc(C2CC(c3ccccc3)=NN2C(=O)c2ccc(Cl)c([N+](=O)[O-])c2)cc1` (stereo not given) the value was 31.9%; for `COc1cccc(CN(C)CC(=O)NCc2ccccc2Cl)c1OC`, 2.93%.

Take `COc1cccc(CC2(CO)CCCN(CC3=Cc4cc(OC)ccc4OC3)C2)c1` (stereo not given): the inhibition was -1.53%. For `COc1ccc(OC)c(C(=O)c2ccc(C(=O)O)cc2)c1` the value was -2.29%; for `Cc1ccnc2nc(C(=O)OCC(=O)N(CC(C)C)CC(C)C)nn12`, 4.48%. Consider `O=C(c1ccccc1Cl)N(Cc1ccccc1F)N1C(=O)CCCC1=O`, for which the inhibition is -3.99%. Take `C=CCN(CC=C)S(=O)(=O)c1ccc(C(=O)Nc2nc3c(s2)CCc2ccccc2-3)cc1`: the inhibition was 25.3%. `Cc1c(Cc2ccccc2)c(=O)oc2cc(OCC(N)=O)ccc12`: the inhibition is -6.96%. As for `O=C(CN(c1cccc(Cl)c1)S(=O)(=O)c1ccccc1)NN=C1CCCC1`, the figure is 12.4%. For `O=C(/C=C/Sc1ncn[nH]1)c1ccc(Cl)cc1` the value was 100% (active); for `Cc1c(C=O)c2ccccc2n1CC(=O)O`, -9.42%. In the case of `COCCNc1nc2nonc2nc1N(C)Cc1ccc(C)cc1`, the inhibition was 2.88%. For `O=C(c1ccc(Cl)c([N+](=O)[O-])c1)N1CCN(c2ccccc2)CC1` the value was -0.23%.

With `N#C/C(=C/c1ccc(N2CCCCC2)o1)C(=O)NCCc1c[nH]c2ccccc12`, the inhibition is 0.13%. For `COc1ccc(N2CCN(C(c3cc4ccc(C)cc4[nH]c3=O)c3nnnn3C3CCCC3)CC2)cc1` (stereo not given) the value was 75.4% (active). For `CN(C)CCn1c(=S)[nH]c2ccc(Cl)cc2c1=O` the value was 1.3%; for `Cc1nnc(SCC(=O)N2c3ccccc3C(C)(c3ccc(Cl)cc3)CC2(C)C)s1` (stereo not given), 56.6% (active); for `CC(C)(C)NC(=O)CN(C(=O)c1ccc(Cl)nc1)c1cccc2ccccc12`, 31.5%.

As for `O=C(NCC1CCCO1)c1ccc2ccccc2n1` (stereo not given), the inhibition is -4.29%. For `COc1ccc(NC(C(=O)Nc2cccc(C(C)=O)c2)c2ccccc2)cc1` (stereo not given) the value was 94.4% (active); for `CN(Cc1cc2cc(F)ccc2[nH]1)Cc1nc(-c2cnccn2)no1`, -6.82%. For `Cc1cccc(-n2c(N)c(C(=O)N3CCN(C)CC3)sc2=S)c1` the value was 9.91%. As for `Cc1ccc(Cl)c(NC(=O)CN2CCN(C=O)CC2)c1`, the inhibition is -1.88%.

Consider `O=C(CCN1C(=O)c2ccccc2C1=O)Nc1cccc(F)c1`, for which the inhibition was 89.8% (active).

For `O=C(NCC(O)c1ccc([N+](=O)[O-])cc1)C1CCCCC1` (stereo not given), the inhibition was -8.78%. As for `CCOc1ccc(C(CC(=O)O)n2cnnn2)cc1OC` (stereo not given), the figure is -5.12%.

As to `Cc1cc(C(=O)N/N=C/c2ccc(N3CCOCC3)cc2)c(C)o1`, the inhibition is 7.7%. As for `Cc1ccc(-c2cc(C(F)(F)F)n3ncc(C(=O)N4CCCCC4c4cccnc4)c3n2)cc1` (stereo not given), the figure is 89.6% (active). Take `COc1ccc(CC(=O)N[C@@H](CCSC)c2nc3ccccc3[nH]2)cc1`: the inhibition was -4.82%. As for `Cc1nn(CC#N)c(=O)n1N(C)c1ncc(C(F)(F)F)cc1Cl`, the figure is -6.01%; as for `CC(=O)c1cccc(NC(=O)[C@@H](NC(N)=O)C(C)C)c1`, 6.23%; as for `Cc1c(C(=O)N2CCOCC2)[nH]c2ccc(OCc3ccccc3)cc12`, 88.8% (active). For `CC(C)Nc1nnc(SCC(=O)/C=C2\N(C)c3ccccc3C2(C)C)s1` the value was 2.98%.
